Hits are enriched below; roughly 8.1% of the tested compounds scored in any of these assays.
MCF10A rereplic: A quantitative high throughput screen for small molecules that induce DNA re-replication in MCF 10a normal breast cells; MCF 10A DNA re-replication, Hoechst nuclear intensity, 48 h; Potency, µM (series often up to 46.1 µM), actives largely listed as activators; 350,000 tested, 2.9% active; also: nearly all actives have a fitted effect of over 50% in size
KB-3-1 cytotox: qHTS assay for MDR1-selective chemotherapeutics: Primary screen using the parental adenocarcinoma cell KB-3-1; KB-3-1 viability, CellTiter-Glo ATP luminescence, 72 h; 400,000 tested, 1.4% active; AID 1347075, 2019; Potency, µM (highest dose often 46.1 µM), usual class: cytotoxic; also: nearly all actives have a fitted effect of over 60% in size
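Parental KB-3-1 adenocarcinoma cells in phenol-red-free DMEM with 10% FBS were pin-treated with compounds at several concentrations, incubated 72 h at 37 °C, and viability read by CellTiter-Glo luminescence; concentration-effect curves were fitted after normalization.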
ELG1 repair inh: qHTS screen for small molecules that inhibit ELG1-dependent DNA repair in human embryonic kidney (HEK293T) cells expressing luciferase-tagged ELG1; HEK293T ELG1-luciferase reporter, luminescence, 16 h; DNA damage induced by 5-fluorouridine; Potency, µM (doses to about 46.1 µM), hits mostly inhibitors; 330,000 tested, 2.3% active; also: nearly all actives have a fitted effect of over 55% in size
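Step one: seed 2,000 cells per well. Step two: pin-transfer compound or DMSO alongside 5-fluorouridine. Step three: incubate 16 hr, 37 °C, 5% CO2. Step four: add ONE-Glo, wait 30 min, read luminescence.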
KB-V1 cytotox: qHTS assay for MDR1-selective chemotherapeutics: Primary screen using the drug-selected MDR subline cells KB-V1; KB-V1 MDR cells viability, CellTiter-Glo, 72 h; Potency, µM (highest dose often 46.1 µM), actives largely listed as cytotoxic; 400,000 tested, 3.4% active; AID 1347076, 2019; also: nearly all actives have a fitted effect of over 60% in size
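Drug-selected KB-V1 cells, grown in DMEM lacking phenol red with 10% FBS, receive compound titrations; after three days at 37 degrees C, surviving cell ATP is quantified by CellTiter-Glo luminescence and responses normalized and curve-fitted.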
SW480 rerep: A quantitative high throughput screen for small molecules that induce DNA re-replication in SW480 colon adenocarcinoma cells; Potency, µM (top dose mostly 46.1 µM), actives largely listed as activators; 340,000 tested, 1.8% active; SW480 DNA re-replication, Hoechst DNA content imaging, 48 h; also: nearly all actives have a fitted effect of over 55% in size
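SW480 cells exposed to compounds for 48 hr at 37 C, 5% CO2, then Hoechst-stained 40 min. Nuclear DNA content imaged by fluorescence scanning (405 nm excitation, 500-530 nm emission); re-replication scored as increased high-intensity nuclei.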
A number is an active result; - = inactive; ? = inconclusive; . = no result shown; ! = a repeat was not active; [ ] = another dose, or the depositor's remark. Calls follow the shape of the dose curve; as a rule, active = well fitted curve in the direction sought with a large enough effect; inconclusive = small, poorly fitted or top-dose-only effect, or another doubt; inactive = no such curve, though single readings can be large; an effect the other way counts as inactive or inconclusive.

SMILES	MCF10A rereplic	KB-3-1 cytotox	ELG1 repair inh	KB-V1 cytotox	SW480 rerep
CCn1c(SCC(=O)N2CCC(C(N)=O)(N3CCCCC3)CC2)nc2ccccc2c1=O	-	-	.	-	-
Cc1ccc(-n2nc3c4c(cccc4c2=O)-c2ccccc2-3)cc1	?	?	-	8.2µM	-
Cc1ccc(/C=C/C(=O)N2CCN(Cc3ccccc3)CC2)o1	-	-	?	13µM	-
COc1ccc(S(=O)(=O)Nc2ccc3c(c2)C(=O)N([C@@H](C)CO)C[C@H](C)[C@H](CN(C)S(=O)(=O)c2ccc(F)cc2)O3)cc1	-	-	21µM	-	-
CC(C)Cn1nc(NC(=O)C(C)(C)C)c2cc3ccccc3nc21	23µM	-	-	-	?
O=C(N/N=C/c1ccc(N2CCOCC2)c([N+](=O)[O-])c1)c1ccc(F)cc1	-	-	?	-	-
C[C@@H](NC(=O)c1[nH]cnc1C(=O)Nc1cccc(Cl)c1)c1ccccc1	11.6µM	-	?	-	-[9.22 µM]
CCOc1c(Br)cc(CNc2ccc3c(c2)OCCO3)cc1OC	1.3µM	2.1µM	?	4.1µM	5.8µM
O=C(N/N=C/c1ccc[nH]1)c1ccccc1OCc1ccc(F)cc1	-	-	-	-	-
CC(C)(C)c1ccc(-c2nc(C=O)c3ccccn23)cc1	-	-	?	16µM	-
Cc1ccc(S(=O)(=O)NCc2ccc(C(=O)N3CCN(c4ccccn4)CC3)cc2)cc1	-	-	?	-	-
COc1ccc2[nH]c(=S)[nH]c2c1	-	-	-	-	-
CC(C)(C)c1ccc(S(=O)(=O)N2CCN(CCC#N)CC2)cc1	-	-	-	-	-
O=C(Nc1ccc(Cl)cc1)c1ccc(-n2cccn2)c([N+](=O)[O-])c1	?	?	-	14.6µM	-
Cn1nc(-c2ccccc2F)c2cc(C(=O)N3CCN(c4ccc(F)cc4)CC3)sc21	.	?	.	-	.
CCOC(=O)c1ccc(NC(=O)c2cn(-c3ccccc3)nc2-c2ccncc2)cc1	-	-	18µM	-	?
CCc1ccc(C(=O)/C=C/Nc2ccc(S(=O)(=O)Nc3onc(C)c3C)cc2)cc1	26µM	-	?	-	-
Clc1ccc(-n2cc(-c3ccc(Br)cc3)[n+]3c2CCCCC3)cc1	-	?	?	-	?
CCn1nc(NC(=O)c2ccncc2)c2cc3ccccc3nc21	?	-	?	-	-
Cc1ccc2c(c1)N(CC(=O)NCc1cccnc1)C(=O)CO2	-	-	-	-	-
COc1cc(COCC(O)CN2CCN(CCN3C(=O)c4cccc5cccc(c45)C3=O)CC2)cc(OC)c1OC (configuration not stated)	-	-	12µM	-	?
N#CCCN(C(=O)COC(=O)CCc1nc2ccccc2c(=O)[nH]1)c1ccc(F)cc1	-	.	-	.	-
COc1ccc(/C(O)=C2/C(=O)C(=O)N(CCN(C)C)C2c2cccnc2)cc1C (configuration not stated)	-	-	-	-	-
CN(C)c1ccc(Cc2cc3c(O)ccc(O)c3cc(Cc3ccc(N(C)C)cc3)c2=O)cc1	?	?	.	-	?
CCCOc1ccc(/C(O)=C2/C(=O)C(=O)N(CCOC)C2c2cccnc2)cc1 (configuration not stated)	.	.	-	.	.
SMILES	MCF10A rereplic	KB-3-1 cytotox	ELG1 repair inh	KB-V1 cytotox	SW480 rerep
N#Cc1ncc(-c2ccc3c(c2)OCCOCCOCCOCCO3)nc1C#N	18µM	?	-	-	?
CCC(=O)N(CCc1ccccc1)Cc1cc2cc3c(cc2[nH]c1=O)OCO3	-	-	-	?	?
CCN(CC)S(=O)(=O)c1ccc2[nH]cc(C(=O)NCCC3=CCCCC3)c(=O)c2c1	?	?	13µM	-	-
CCc1ccccc1NC(=O)CN1C(=O)C2CCCN2c2ncc(Cl)cc21 (configuration not stated)	?	-	-	14.6µM	-
Cc1ccc(NC(=O)C(OC(=O)c2ccc(O)cc2)c2ccccc2)cc1Cl (configuration not stated)	26µM	-	?	-	-
Cc1sc(NC(=O)C2CCCO2)c(C#N)c1C (configuration not stated)	-	-	?	-	-
COCCCNc1nc(N)c([N+](=O)[O-])c(Nc2ccccc2OC)n1	?	?	?	-	-
Cn1nc(C(=O)NC(C)(C)C)c2ccccc21	-	-	-	-	-
CCOC(=O)c1ccc(Oc2coc3cc(O)ccc3c2=O)cc1	-	-	-	-	?
CCOc1ccc(N2C(=O)CC(SCC(=O)O)C2=O)cc1 (configuration not stated)	-	-	-	-	-
CC(=O)N1N=C(c2ccccc2)CC1c1ccccc1 (configuration not stated)	-	-	-	-	-
COc1cccc(N(CC(=O)N2CCCCCC2)S(C)(=O)=O)c1	0.82µM	-	-	-	-
Cc1ccc(NC(=O)CSc2nnc3ccccn23)c(Cl)c1	.	-	.	-	.
CC(C)(C)c1ccc(C(=O)N2CC(=O)Nc3ccc(F)cc3C2c2ccc(F)cc2)cc1 (configuration not stated)	.	18.4µM	.	?	.
O=C(NCc1cccnc1)C1CC(c2cccc(Br)c2)=NO1 (configuration not stated)	5.8µM	?	-	-	?
CC(C)[C@H](NC(=O)c1ccccc1F)C(=O)OCCN1C(=O)c2ccccc2C1=O	-	-	?	15µM	-
Cc1ccc(-c2nc(NC(=O)CSc3nnc4scc(-c5ccccc5)n34)ns2)cc1	-	-	12µM	-	-
CCOC(=O)N1CCN(Cc2nc(N)nc(Nc3ccc(OC)cc3)n2)CC1	-	-	-	-	-
CCOC(=O)N1CCN(C(=O)c2ccc(Oc3ccc([N+](=O)[O-])cc3)cc2)CC1	-	-	?	7.3µM	-
O=C(CCNC(=O)OCc1ccccc1)NC1CCCCC1	-	-	-	-	-
COc1ccc(NCc2cc3ccc(OC)cc3n(CC(=O)Nc3cc(Cl)ccc3C)c2=O)cc1	.	-	.	?	.
Cc1conc1NC(c1cccs1)c1ccc2cccnc2c1O (configuration not stated)	.	.	-	.	.
CCOC(=O)c1cc2nc(Nc3ccc(OC)cc3)sc2s1	4.61µM	-	?	-	?
O=C(Nc1nc2ccc(F)cc2s1)C1CCN(S(=O)(=O)c2cc([N+](=O)[O-])ccc2Cl)CC1	?	15µM	?	15µM	?
Cc1nc2ccccc2n1-c1ccccc1	-	-	-	-	-

Bioassay records from PubChem.
